In PubChem BioAssay:
Some of the results follow. Results filed as inconclusive are left out. Active and inactive are the calls of the source.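 Rule for the calls, unless noted: active = thallium entry rate above the same plate's blocked-transporter control wells by more than 3 SD; inconclusive = the two repeat wells disagree; inactive = the rest.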

What was measured:
[1] = inhibitors of TNFa-induced NFkB p65 translocation, primary screen, imaging, HUVEC, MLSMR starter and 10KST1 sets (AID 438;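 active = inhibition above 20% together with a positive visual image hit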;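 note: compound added about 3h40 before a 20 min TNFalpha stimulation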;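 for inhibition: signal is the nuclear over cytoplasmic p65 intensity ratio per well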); conditions: HUVEC TNFa-induced p65 nuclear translocation; cell count: measured here: nuclei count (cytotoxicity indicator), at 2.08 µM; inhibition: at 2 µM, stronger effect = higher value, 0% TNFa-plus-vehicle, 100% no-TNFa wells
[2] = inhibitors of mutant huntingtin aggregation, primary screen, imaging, exon1htt(103Q)mCFP cells, high-content imaging (AID 483;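 active = visual image review flags a hit and inhibition of aggregation exceeds 20%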;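 note: compound exposure lasted 3 days before fixation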;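 for nuclei count: percent of the per-plate median nuclei count of sample wells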); conditions: exon1htt(103Q)mCFP cell line, aggregate imaging, at 2 µM; inhibition of aggregation: stronger effect = higher value; nuclei count: measured here: cell count, toxicity
[3] = inhibitors of E-selectin induction by TNFa, primary screen, imaging, HUVEC, immunofluorescence, MLSMR starter and 10KST1 sets (AID 487;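 active = visually confirmed hit in the image check and inhibition above 20%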;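 for inhibition: signal is fraction of cell area covered by stained E-selectin grains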;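 for nuclei count: 100% = median nuclei count of all wells on the same plate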); conditions: HUVEC TNFalpha-induced E-selectin immunofluorescence imaging, at 2 µM; inhibition: stronger effect = higher value; nuclei count: measured here: cell number, toxicity
[4] = DUSP6 inhibitors restoring Erk phosphorylation by chemical complementation, primary imaging in DUSP6-transfected HeLa (AID 609;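 active = compounds giving at least 50% inhibition in the cell-based MKP-3 phosphatase rescue imaging test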;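 for inhibition: phospho-Erk level distribution per well compared with pooled transfected vehicle control wells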); conditions: HeLa MKP-3 transfected, phospho-Erk imaging KS statistic, at 10 µM, cells stimulated with TPA for 15 min
[5] = biological target: Dual specificity protein phosphatase 6 (Homo sapiens) (UniProt Q16828); experiment: as above; conditions: HeLa MKP-3 transfected, phospho-Erk imaging KS statistic; at 10 µM; stronger effect = higher value; cells stimulated with TPA for 15 min
[6] = biological target: Voltage-gated potassium channel subunit beta-2 (Rattus norvegicus) (UniProt P62483); experiment: KvBeta enzyme negative modulators, primary screen, biochemical, NADPH fluorescence (AID 622;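 active = fluorescence slope higher than the sample average by over 3 SD, cut at about -0.22 in these data, passing the limit was not always enough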;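 note: slope of raw intensity against log time taken from 70 to 1610 s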); conditions: recombinant KvBeta, 4-cyanobenzaldehyde reduction, at 10 µM, stronger effect = higher value
[7] = biological target: Voltage-gated potassium channel subunit beta-2 (Rattus norvegicus) (UniProt P62483); experiment: KvBeta positive modulators, primary screen, biochemical, NADPH fluorescence (AID 623;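 active = NADPH fluorescence slope more negative than the mean of all samples by about 3 SD, 99.7% confidence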;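 note: fluorescence intensity change per second fitted from 20 to 320 s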); conditions: Recombinant KvBeta, NADPH fluorescence decrease slope, 10 min; at 10 µM; stronger effect = lower value
[8] = biological target: Alpha-2C adrenergic receptor (Homo sapiens) (UniProt P18825); experiment: modulators of alpha2C/GIRK thallium flux, primary screen, cell-based, HEK293 alpha2C/GIRK1/2 (AID 624;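 active = fluorescence slope after compound addition differing from the mean of all screened samples at 99.7% confidence, in either direction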;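 note: slope of fluorescence ratio to pre-addition baseline per second over 15 to 24 s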); conditions: thallium flux BTC fluorescence, at 10 µM, actives lie on both sides
[9] = inhibitors of larval lipid processing in zebrafish, primary screen, whole organism, PED6 fluorescence, gall bladder and intestine (AID 686;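 active = a full or partial loss of lipid-probe fluorescence in the fish gall bladder, intestine or both, judged by eye; inactive = no fluorescence loss, or compound toxic to the fish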;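 note: larvae 5 to 7 days old with five fish per well; signal comes from phospholipase A2 cleavage of quenched PED6 carried via bile; overnight exposure to compound and PED6 before scoring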); conditions: Zebrafish larvae PED6 lipid processing, fluorescence scoring; screened at 20 µM (by protocol)
[10] = biological target: Solute carrier family 12 member 5 (Homo sapiens) (UniProt Q9H2X9); experiment: KCC2 modulators in sodium-free buffer, confirmation, cell-based, HEK293 KCC2, thallium flux, secondary assay (AID 1713;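 active = thallium flux slope above the same plate's solvent-only control mean plus 3 SD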); conditions: FluoZin2 fluorescence, at 10 µM, stronger effect = higher value
PubChem AID 1714 = conditions: HEK293-KCC2 + bumetanide/ouabain, thallium flux FluoZin2; at 10 µM; stronger effect = higher value
[11] = biological target: Solute carrier family 12 member 5 (Homo sapiens) (UniProt Q9H2X9); experiment: KCC2 modulators without ouabain present, confirmation, cell-based, HEK293 KCC2, thallium flux, FluoZin2, secondary assay 2 (AID 1715;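 active = thallium flux slope more than 3 SD above or below the plate's solvent-only control mean, mostly below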;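 note: raw slope with 0.1% DMSO as baseline and bumetanide as block control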); conditions: HEK293-KCC2, thallium flux FluoZin2 fluorescence; at 10 µM; actives lie on both sides; F/F0 rise rate, 10–20 s post-thallium
[12] = thallium flux modulation in parental HEK cells, confirmation, counter-screen for KCC2 modulator project, cell-based, counterscreen 1 (AID 1716;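 active = thallium flux rate significantly above the same plate's solvent-only control wells, beyond their mean plus 3 SD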); conditions: HEK293 parental cells, thallium flux FluoZin2, ouabain; at 10 µM; baseline-ratio fluorescence slope, 10–20 s after thallium
[13] = inhibitors of Chlamydomonas gravitaxis, primary screen, whole organism, Chlamydomonas reinhardtii, WT vs cilia-less mutant, absorbance, 96-well (AID 463189;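 active = inhibition at or above 50% relative to wild type and mutant plate controls; inactive = inhibition below 50%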;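 note: 0% = wild type cc124 cells in DMSO and 100% = ciliumless bld1 mutant cells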); conditions: OD600 absorbance, 2 days, at 10 µM, stronger effect = higher value
[14] = inhibitors of Sendai virus-induced IRF3 signaling, primary screen, TLR/RLR signaling modifier project, cell-based, Sendai virus stimulus, luciferase, 10K MLSCN set (AID 602276;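 active = inhibition at or above 50% at 10 µM; inactive = inhibition below 50%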;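 note: firefly luciferase from ISG56 promoter only with Renilla not read in this screen; 0% = Sendai virus plus DMSO and 100% = medium plus DMSO without virus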); conditions: HEK293 RL24 IRF3 luciferase reporter, at 10 µM, stronger effect = higher value
[15] = inhibitors of poly I:C-induced TLR3 signaling, primary screen, cell-based, poly I:C stimulus, luciferase, 10K MLSCN set (AID 602277;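 active = inhibition of the reporter signal at or above 50%; inactive = inhibition below 50%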); conditions: HEK293-TLR3 RL24 IRF3 luciferase reporter, at 10 µM, stronger effect = higher value
[16] = biological target: Solute carrier family 12 member 5 (Homo sapiens) (UniProt Q9H2X9); experiment: KCC2 inhibitors and activators, ouabain retest, confirmation, HEK-KCC2 cells (AID 1717;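 active = thallium flux slope beyond 3 SD from same-plate DMSO control mean in most replicates, usually higher, sometimes lower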;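 note: slope of initial-normalized fluorescence between seconds 10 and 20 after thallium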); conditions: HEK293-KCC2, thallium flux FluoZin2 fluorescence, at 10 µM, bidirectional: low = inhibitor, high = activator
[17] = native HEK Tl+ uptake effects, second counter-screen – HEK cells, counterscreen 2, counter-screen for KCC2 modulator project, confirmation (AID 1718;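 active = thallium flux slope above the same plate's solvent-control mean plus 3 SD in both duplicate wells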;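 note: run without ouabain in cells lacking the KCC2 cotransporter; slope of fluorescence scaled to its starting value between 10 and 20 s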); conditions: HEK293 parental, thallium flux FluoZin-2 fluorescence slope; at 10 µM
[18] = measured here: cell density z-score
[19] = measured here: nuclear c-Myc green intensity z-score
[20] = measured here: nuclear pErk red intensity z-score, stronger effect = higher value

Alpha-2C adrenergic receptor (Homo sapiens), sequence (P18825 whole entry, looked up): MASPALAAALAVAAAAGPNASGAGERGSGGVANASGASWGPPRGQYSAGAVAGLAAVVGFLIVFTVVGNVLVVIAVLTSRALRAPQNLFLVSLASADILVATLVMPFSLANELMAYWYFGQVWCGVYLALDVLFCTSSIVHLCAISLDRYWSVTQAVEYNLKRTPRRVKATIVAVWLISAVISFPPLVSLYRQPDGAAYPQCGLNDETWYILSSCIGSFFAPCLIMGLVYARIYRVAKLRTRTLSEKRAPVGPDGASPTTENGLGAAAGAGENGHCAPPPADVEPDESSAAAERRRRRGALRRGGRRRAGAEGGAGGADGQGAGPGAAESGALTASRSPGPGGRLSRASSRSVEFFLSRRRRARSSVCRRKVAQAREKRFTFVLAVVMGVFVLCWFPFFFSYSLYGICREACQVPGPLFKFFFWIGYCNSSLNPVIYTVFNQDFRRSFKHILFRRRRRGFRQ
Voltage-gated potassium channel subunit beta-2 (Rattus norvegicus), sequence (P62483 whole entry, looked up): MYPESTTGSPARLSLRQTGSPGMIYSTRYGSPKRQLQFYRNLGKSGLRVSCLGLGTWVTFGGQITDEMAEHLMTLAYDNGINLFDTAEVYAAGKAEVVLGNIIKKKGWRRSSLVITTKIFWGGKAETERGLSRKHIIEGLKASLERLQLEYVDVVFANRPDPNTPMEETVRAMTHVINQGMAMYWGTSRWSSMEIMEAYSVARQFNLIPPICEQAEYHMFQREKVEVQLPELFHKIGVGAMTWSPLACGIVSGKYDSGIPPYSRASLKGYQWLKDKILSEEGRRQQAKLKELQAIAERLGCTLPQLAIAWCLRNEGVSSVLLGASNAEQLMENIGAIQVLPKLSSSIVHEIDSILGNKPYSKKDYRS
Solute carrier family 12 member 5 (Homo sapiens), sequence (Q9H2X9 whole entry, looked up): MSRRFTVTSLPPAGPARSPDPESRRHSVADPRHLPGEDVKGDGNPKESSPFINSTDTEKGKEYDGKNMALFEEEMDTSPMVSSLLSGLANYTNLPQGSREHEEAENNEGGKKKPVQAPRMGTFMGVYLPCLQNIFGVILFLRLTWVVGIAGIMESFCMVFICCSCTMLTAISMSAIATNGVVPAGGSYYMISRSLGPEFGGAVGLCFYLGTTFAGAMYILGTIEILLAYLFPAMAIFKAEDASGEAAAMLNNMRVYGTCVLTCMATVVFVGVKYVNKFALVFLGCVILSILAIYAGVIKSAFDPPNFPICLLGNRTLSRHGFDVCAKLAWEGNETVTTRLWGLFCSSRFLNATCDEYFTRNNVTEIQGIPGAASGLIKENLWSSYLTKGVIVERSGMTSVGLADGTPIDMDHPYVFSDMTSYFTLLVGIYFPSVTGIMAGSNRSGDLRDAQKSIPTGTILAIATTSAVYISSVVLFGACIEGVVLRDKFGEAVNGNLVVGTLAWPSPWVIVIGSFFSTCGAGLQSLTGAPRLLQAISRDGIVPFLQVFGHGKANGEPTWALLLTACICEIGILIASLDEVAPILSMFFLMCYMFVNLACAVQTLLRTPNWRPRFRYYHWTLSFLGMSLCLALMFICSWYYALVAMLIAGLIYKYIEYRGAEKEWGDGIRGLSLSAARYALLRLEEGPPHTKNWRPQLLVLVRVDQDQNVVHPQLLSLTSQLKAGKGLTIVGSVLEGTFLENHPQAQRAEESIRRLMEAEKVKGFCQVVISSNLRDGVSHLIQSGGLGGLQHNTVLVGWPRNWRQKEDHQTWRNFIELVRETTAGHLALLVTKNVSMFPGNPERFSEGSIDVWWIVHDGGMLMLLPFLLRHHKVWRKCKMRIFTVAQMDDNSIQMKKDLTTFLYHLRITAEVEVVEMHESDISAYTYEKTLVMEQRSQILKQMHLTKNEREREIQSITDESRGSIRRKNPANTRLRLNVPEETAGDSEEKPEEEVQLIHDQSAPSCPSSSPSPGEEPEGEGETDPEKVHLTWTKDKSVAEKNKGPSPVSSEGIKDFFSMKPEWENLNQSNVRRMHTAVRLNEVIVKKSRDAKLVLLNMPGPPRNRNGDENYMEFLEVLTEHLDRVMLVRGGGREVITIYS
Dual specificity protein phosphatase 6 (Homo sapiens), sequence (Q16828 whole entry, looked up): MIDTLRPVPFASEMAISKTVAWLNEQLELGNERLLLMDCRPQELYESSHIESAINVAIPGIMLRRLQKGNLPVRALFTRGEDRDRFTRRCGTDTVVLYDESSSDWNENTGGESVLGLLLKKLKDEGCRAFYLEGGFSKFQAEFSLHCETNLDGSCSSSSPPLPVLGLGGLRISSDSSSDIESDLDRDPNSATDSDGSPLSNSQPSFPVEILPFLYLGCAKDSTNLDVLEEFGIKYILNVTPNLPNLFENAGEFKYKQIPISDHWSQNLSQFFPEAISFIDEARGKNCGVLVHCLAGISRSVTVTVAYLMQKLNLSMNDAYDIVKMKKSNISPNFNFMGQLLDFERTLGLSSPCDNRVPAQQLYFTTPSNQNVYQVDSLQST

## O=c1c2ccccc2[nH]c(=S)n1CCN1CCC(=C(c2ccc(F)cc2)c2ccc(F)cc2)CC1
[1]
  cell count: 603
  inhibition: -12.2% (inactive)
[2]
  inhibition of aggregation: 12% (inactive)
  nuclei count: 92.5%
[3]
  inhibition: -105% (inactive)
  nuclei count: 132%
[4]; [18]
  z-score: -1.63
[4]; [19]
  z-score: -0.997
[4]; [20]
  z-score: 0.771
[5]
  inhibition: -4.44% (inactive)
[6]
  fluorescence slope: -0.452 (inactive)
[7]
  NADPH fluorescence slope: -0.000101 (inactive)
[8]
  slope: 0.00649 (inactive)
[9]
  outcome: inactive
[10]
  normalised thallium flux (F/F0 slope): 0.00677 (inactive)
PubChem AID 1714;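 note: raw slope of fluorescence over initial fluorescence between 10 and 20 s after thallium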
  normalized thallium flux: 0.0111 (active)
[11]
  normalized thallium flux: 0.0294 (inactive)
[12]
  thallium flux rate (normalised fluorescence): 0.00955 (active)
[13]
  inhibition: -8.89% (inactive)
[14]
  inhibition: 8.28% (inactive)
[15]
  inhibition: 23.8% (inactive)

## COc1cccc(NC(=S)NC(=O)c2c(Cl)c(C)nn2C)c1
[10]
  normalised thallium flux (F/F0 slope): 0.0264 (active)
PubChem AID 1714;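 note: raw slope of fluorescence over initial fluorescence between 10 and 20 s after thallium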
  normalized thallium flux: 0.063 (active)
[12]
  thallium flux rate (normalised fluorescence): 0.0727 (active)
[16]
  raw Tl+ flux slope (below DMSO = inhibition, above = activation): 0.066 (active)
[17]
  thallium flux slope: 0.0309 (active)

## Fc1ccc(COc2cccc(-c3n[nH]c(=S)o3)c2)cc1
[10]
  normalised thallium flux (F/F0 slope): 0.0171 (inactive)
PubChem AID 1714;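 note: raw slope of fluorescence over initial fluorescence between 10 and 20 s after thallium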
  normalized thallium flux: 0.101 (active)
[12]
  thallium flux rate (normalised fluorescence): 0.0348 (active)
[16]
  raw Tl+ flux slope (below DMSO = inhibition, above = activation): 0.042 (active)
[17]
  thallium flux slope: 0.0338 (active)

## Cn1c(C(=O)NCCc2ccsc2)cc2c(=O)n(C)c3ccccc3c21
[10]
  normalised thallium flux (F/F0 slope): 0.00557 (inactive)
PubChem AID 1714;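 note: raw slope of fluorescence over initial fluorescence between 10 and 20 s after thallium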
  normalized thallium flux: 0.00386 (inactive)
[16]
  raw Tl+ flux slope (below DMSO = inhibition, above = activation): 0.0126 (active)
[17]
  thallium flux slope: 0.00931 (inactive)

## CC1Cc2ccccc2N1C(=O)CSc1nc2ccccc2o1 (stereo not drawn)
[10]
  normalised thallium flux (F/F0 slope): 0.00599 (inactive)
PubChem AID 1714
  normalized thallium flux: 0.0054 (inactive)
[16]
  raw Tl+ flux slope (below DMSO = inhibition, above = activation): 0.0143 (active)
[17]
  thallium flux slope: 0.00901 (inactive)

## Cc1ccc(OCC(=O)N2CCN(C(=O)c3cccnc3)CC2)cc1
[10]
  normalised thallium flux (F/F0 slope): 0.00886 (inactive)
PubChem AID 1714
  normalized thallium flux: 0.00586 (inactive)
[11]
  normalized thallium flux: 0.0326 (inactive)
[16]
  raw Tl+ flux slope (below DMSO = inhibition, above = activation): 0.0189 (inactive)
[17]
  thallium flux slope: 0.0114 (inactive)

## O=C(C1CCN(c2nnc(-n3cccc3)s2)CC1)N1CCc2ccccc2C1
[1]
  cell count: 479
  inhibition: -5% (inactive)
[2]
  inhibition of aggregation: -15.5% (inactive)
  nuclei count: 65.3%
[3]
  inhibition: -9.9% (inactive)
  nuclei count: 104%
[6]
  fluorescence slope: -0.605 (inactive)
[7]
  NADPH fluorescence slope: -3.9e-05 (inactive)
[8]
  slope: 0.00552 (inactive)
[10]
  normalised thallium flux (F/F0 slope): 0.00728 (inactive)
PubChem AID 1714
  normalized thallium flux: 0.00506 (inactive)
[11]
  normalized thallium flux: 0.0245 (active)
[12]
  thallium flux rate (normalised fluorescence): 0.00773 (inactive)
[17]
  thallium flux slope: 0.0107 (inactive)
[14]
  inhibition: 0.226% (inactive)
[15]
  inhibition: 24.9% (inactive)

## COc1cccc2sc(Nc3nc(C)c(C(C)=O)s3)nc12
[10]
  normalised thallium flux (F/F0 slope): 0.00922 (inactive)
PubChem AID 1714
  normalized thallium flux: 0.0124 (active)
[11]
  normalized thallium flux: 0.0359 (inactive)
[16]
  raw Tl+ flux slope (below DMSO = inhibition, above = activation): 0.0215 (inactive)
[17]
  thallium flux slope: 0.0124 (inactive)

## COc1cc(OC)cc(C(=O)NCCSCc2ccco2)c1
[10]
  normalised thallium flux (F/F0 slope): 0.00951 (inactive)
PubChem AID 1714
  normalized thallium flux: 0.00654 (inactive)
[11]
  normalized thallium flux: 0.0289 (inactive)
[16]
  raw Tl+ flux slope (below DMSO = inhibition, above = activation): 0.0187 (inactive)
[17]
  thallium flux slope: 0.0101 (inactive)

## O=C(CNCc1cccs1)Nc1cc(S(=O)(=O)N2CCCC2)ccc1Cl
[10]
  normalised thallium flux (F/F0 slope): 0.00507 (inactive)
PubChem AID 1714
  normalized thallium flux: 0.00419 (inactive)
[11]
  normalized thallium flux: 0.0229 (active)
[16]
  raw Tl+ flux slope (below DMSO = inhibition, above = activation): 0.0155 (active)
[17]
  thallium flux slope: 0.0101 (inactive)

## O=C(Cc1csc(Nc2nc(=S)[nH]c3ccccc23)n1)NCCCN1CCN(c2cccc(Cl)c2)CC1
[10]
  normalised thallium flux (F/F0 slope): 0.0134 (active)
PubChem AID 1714
  normalized thallium flux: 0.0417 (active)
[11]
  normalized thallium flux: 0.0374 (inactive)
[16]
  raw Tl+ flux slope (below DMSO = inhibition, above = activation): 0.0417 (active)
[17]
  thallium flux slope: 0.0172 (active)

## Cn1c(CCCOc2ccc(Cl)cc2Cl)n[nH]c1=S
[10]
  normalised thallium flux (F/F0 slope): 0.00558 (inactive)
PubChem AID 1714
  normalized thallium flux: 0.00856 (active)
[11]
  normalized thallium flux: 0.0217 (active)
[16]
  raw Tl+ flux slope (below DMSO = inhibition, above = activation): 0.0131 (active)
[17]
  thallium flux slope: 0.00939 (inactive)

## O=C(Oc1c(-c2ccco2)oc2ccccc2c1=O)c1cccnc1
[10]
  normalised thallium flux (F/F0 slope): 0.0222 (active)
PubChem AID 1714
  normalized thallium flux: 0.0675 (active)
[11]
  normalized thallium flux: 0.0399 (inactive)
[16]
  raw Tl+ flux slope (below DMSO = inhibition, above = activation): 0.0573 (active)

## CCCCn1c(=S)[nH]c2ncccc2c1=O
[10]
  normalised thallium flux (F/F0 slope): 0.0429 (active)
PubChem AID 1714
  normalized thallium flux: 0.12 (active)
[16]
  raw Tl+ flux slope (below DMSO = inhibition, above = activation): 0.0884 (active)
[17]
  thallium flux slope: 0.0266 (active)

## O=S(=O)(c1cccc(S(=O)(=O)N2CCC(n3nnc4ccccc43)CC2)c1)N1CCCCC1
[10]
  normalised thallium flux (F/F0 slope): 0.00996 (inactive)
PubChem AID 1714
  normalized thallium flux: 0.00678 (inactive)
[12]
  thallium flux rate (normalised fluorescence): 0.00751 (inactive)
[16]
  raw Tl+ flux slope (below DMSO = inhibition, above = activation): 0.0174 (active)

## CSc1ncnc2sc(C)c(C)c12
[10]
  normalised thallium flux (F/F0 slope): 0.00741 (inactive)
PubChem AID 1714
  normalized thallium flux: 0.0121 (active)
[11]
  normalized thallium flux: 0.0306 (inactive)
[12]
  thallium flux rate (normalised fluorescence): 0.0146 (active)
[17]
  thallium flux slope: 0.0129 (active)

## COc1cc(NS(=O)(=O)c2ccc(N)cc2)nc(OC)n1
[1]
  cell count: 482
  inhibition: 1.1% (inactive)
[2]
  inhibition of aggregation: -12.6% (inactive)
  nuclei count: 82%
[3]
  inhibition: -59.5% (inactive)
  nuclei count: 96.6%
[4]; [18]
  z-score: 0.641
[4]; [19]
  z-score: 0.795
[4]; [20]
  z-score: -0.759
[5]
  inhibition: 5.79% (inactive)
[6]
  fluorescence slope: -0.439 (inactive)
[7]
  NADPH fluorescence slope: -7e-05 (inactive)
[8]
  slope: 0.00564 (inactive)
[13]
  inhibition: 20.1% (inactive)
[14]
  inhibition: 24.9% (inactive)
[15]
  inhibition: 51.9% (active)
